# PubChem BioAssay (EPA / NIEHS)
# Calls of active or inactive are those of the source. The calls were made as follows: active = hit-call score of the fitted dose curve at least 0.9, where 1 is the maximum; inactive = score below 0.9.
# Tests used:
# [1] = read-out: Transforming growth factor beta 1 (TGFb1), TGFB1 (gene 7040); assay: BSK_KF3CT_TGFb1: BioMAP Diversity Plus: KF3CT Assay for Transforming growth factor beta 1 (TGFb1) Biomarker Activity (AID 2283072); details: primary human keratinocytes with fibroblasts; actives raise or lower the signal
# How it was run: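 Signal changes in either direction, relative to DMSO, define activity here. TGF-b1 is read by ELISA from a human keratinocyte-fibroblast co-culture 24 h post-dose.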
# [2] = read-out: C-C motif chemokine 2 (Homo sapiens) (UniProt P13500); assay: BSK_KF3CT_MCP1: BioMAP Diversity Plus: KF3CT Assay for Monocyte Chemoattractant Protein 1 (MCP1/CCL2) Biomarker Activity (AID 2283073); details: primary human keratinocytes with fibroblasts; actives raise or lower the signal
# How it was run: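 Keratinocytes and foreskin fibroblasts were co-cultured, dosed with chemical, and sampled 24 h later. MCP-1 was quantified by ELISA, and the endpoint was analyzed with bidirectional fitting using DMSO as negative control.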
# [3] = read-out: Matrix Metallopeptidase 9 (MMP9), MMP9 (gene 4318); assay: BSK_KF3CT_MMP9: BioMAP Diversity Plus: KF3CT Assay for Matrix Metallopeptidase 9 (MMP9) Biomarker Activity (AID 2283074); details: primary human keratinocytes with fibroblasts; actives raise or lower the signal;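 as to AC50: MMP9 protein level quantified by ELISA in the co-culture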
# How it was run: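 Keratinocyte plus foreskin fibroblast human primary skin co-culture was dosed with chemical and MMP-9 was quantified by ELISA 24 h later. Bidirectional curve fitting used DMSO as negative control and activity baseline.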
# [4] = read-out: urokinase plasminogen activator (uPA), PLAU (gene 5328); assay: BSK_KF3CT_uPA: BioMAP Diversity Plus: KF3CT Assay for urokinase plasminogen activator (uPA) Biomarker Activity (AID 2283075); details: primary human keratinocytes with fibroblasts; actives raise or lower the signal
# How it was run: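 Human keratinocyte plus foreskin fibroblast primary co-culture exposed to chemical for 24 h. uPA levels were quantified by ELISA, and activity was fitted bidirectionally against a DMSO negative-control baseline.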
# CD40, CD40 (gene 958) [5] = assay: BSK_LPS_CD40: BioMAP Diversity Plus: LPS Assay for CD40 Biomarker Activity (AID 2283076); details: primary human HUVEC with PBMC; actives raise or lower the signal
# How it was run: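 CD40 signal, measured by ELISA, is fitted in both directions relative to DMSO vehicle. The system is an LPS-driven human vascular primary co-culture of endothelial cells and PBMC, sampled 24 h after compound addition.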
# [6] = read-out: E-selectin (Homo sapiens) (UniProt P16581); assay: BSK_LPS_Eselectin: BioMAP Diversity Plus: LPS Assay for Eselectin Biomarker Activity (AID 2283077); details: primary human HUVEC with PBMC; actives raise or lower the signal
# How it was run: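 Signal of E-selectin, detected by ELISA, served as the endpoint; cells were umbilical vein endothelium with PBMC, read 24 h after treatment. DMSO defined baseline, and both increases and decreases were fitted.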
# [7] = read-out: Interleukin-8 (IL8), CXCL8 (gene 3576); assay: BSK_LPS_IL8: BioMAP Diversity Plus: LPS Assay for Interleukin-8 (IL8) Biomarker Activity (AID 2283078); details: primary human HUVEC with PBMC; actives raise or lower the signal
# How it was run: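 Endothelial cells and PBMC from human donors are co-cultured, treated with chemicals and LPS, then assayed for IL-8 by ELISA after 24 h. Parallel SRB staining (0.1% SRB after 10% TCA fixation, 560 nm) flags cytotoxicity.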
# [8] = read-out: Interleukin-1 alpha (IL1a), IL1A (gene 3552); assay: BSK_LPS_IL1a: BioMAP Diversity Plus: LPS Assay for Interleukin-1 alpha (IL1a) Biomarker Activity (AID 2283080); details: primary human HUVEC with PBMC; actives raise or lower the signal
# How it was run: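 Measured: IL-1 alpha via ELISA at 24 h in LPS-activated human umbilical vein endothelium–PBMC co-culture. Baseline: DMSO, bidirectional fitting.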
# [9] = read-out: Monocyte Chemoattractant Protein-1 (MCP1), CCL2 (gene 6347); assay: BSK_LPS_MCP1: BioMAP Diversity Plus: LPS Assay for Monocyte Chemoattractant Protein-1 (MCP1) Biomarker Activity (AID 2283081); details: primary human HUVEC with PBMC; actives raise or lower the signal;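 as to AC50: secreted MCP-1 protein quantified by ELISA in culture supernatant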
# How it was run: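 LPS-stimulated HUVEC/PBMC co-culture; chemical, 24 h; MCP-1 by ELISA; bidirectional fit vs DMSO; cytotoxicity via SRB (0.1% stain, 10% TCA fix, 560 nm) in parallel wells.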
# [10] = BSK_LPS_PGE2: BioMAP Diversity Plus: LPS Assay for Prostaglandin E2 (PGE2) Biomarker Activity (AID 2283082); details: primary human HUVEC with PBMC; actives raise or lower the signal;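 as to AC50: secreted prostaglandin E2 measured by ELISA in LPS-stimulated co-culture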
# How it was run: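 Endpoint derived from bidirectional curve fitting versus DMSO of ELISA-measured PGE2 in LPS-stimulated human primary vascular co-culture (HUVEC with PBMC) harvested at 24 h.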
# [11] = read-out: Macrophage colony-stimulating factor (MCSF), CSF1 (gene 1435); assay: BSK_LPS_MCSF: BioMAP Diversity Plus: LPS Assay for Macrophage colony-stimulating factor (MCSF) Biomarker Activity (AID 2283083); details: primary human HUVEC with PBMC; actives raise or lower the signal
# How it was run: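 Compound is added to a human vascular primary co-culture of umbilical vein endothelium and blood mononuclear cells. After 24 h, M-CSF is quantified by ELISA. Signal changes are fitted in both directions against DMSO.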
# [12] = read-out: Tissue Factor, F3 (gene 2152); assay: BSK_LPS_TissueFactor: BioMAP Diversity Plus: LPS Assay for Tissue Factor Biomarker Activity (AID 2283084); details: primary human HUVEC with PBMC; actives raise or lower the signal
# How it was run: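 In this co-culture system of umbilical vein endothelium with PBMC, stimulated with LPS, cell-surface CD142 is detected by ELISA at 24 h. Endpoint values derive from bidirectional fitting, DMSO serving as baseline.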
# [13] = read-out: Vascular cell adhesion molecule 1 (VCAM1), VCAM1 (gene 7412); assay: BSK_LPS_VCAM1: BioMAP Diversity Plus: LPS Assay for Vascular cell adhesion molecule 1 (VCAM1) Biomarker Activity (AID 2283086); details: primary human HUVEC with PBMC; actives raise or lower the signal
# How it was run: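 Primary human vascular co-culture (umbilical vein endothelium plus PBMC) stimulated with LPS received chemical; 24 h later VCAM-1 was read by ELISA. Overt cytotoxicity was assessed by sulforhodamine B staining of parallel cultures at the same time point.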
# CD38, CD38 (gene 952) = assay: BSK_SAg_CD38: BioMAP Diversity Plus: SAg Assay for CD38 Biomarker Activity (AID 2283087); details: primary human HUVEC with PBMC; actives raise or lower the signal
# How it was run: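 Fluorescence ELISA of cell-surface CD38 served as the read-out, with either increase or decrease fitted against DMSO controls. Cells were a human umbilical vein endothelium plus PBMC co-culture under SEB/TSST-1 stimulation, measured 24 h after dosing.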
# CD40, CD40 (gene 958) [14] = assay: BSK_SAg_CD40: BioMAP Diversity Plus: SAg Assay for CD40 Biomarker Activity (AID 2283088); details: primary human HUVEC with PBMC; actives raise or lower the signal
# How it was run: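 Fluorescence ELISA read-out of CD40 from umbilical vein endothelium plus peripheral blood mononuclear cells, sampled 24 h after dosing. Values come from bidirectional curve fitting with DMSO as baseline.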
# CD69, CD69 (gene 969) = assay: BSK_SAg_CD69: BioMAP Diversity Plus: SAg Assay for CD69 Biomarker Activity (AID 2283089); details: primary human HUVEC with PBMC; actives raise or lower the signal;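 as to AC50: cell surface CD69 protein quantified by ELISA with fluorescence detection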
# How it was run: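 Endothelial/PBMC co-culture; chemical added; 24 h incubation; CD69 ELISA with fluorescence detection; bidirectional fit vs DMSO.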
# [15] = read-out: Monocyte Chemoattractant Protein-1 (MCP1), CCL2 (gene 6347); assay: BSK_SAg_MCP1: BioMAP Diversity Plus: SAg Assay for Monocyte Chemoattractant Protein-1 (MCP1) Biomarker Activity (AID 2283090); details: primary human HUVEC with PBMC; actives raise or lower the signal
# How it was run: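 MCP-1 levels in the endothelial–PBMC SAg co-culture were quantified by ELISA at 24 h post-dosing; both increases and decreases versus DMSO scored. Cytotoxicity monitored by SRB total protein in parallel cultures.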
# [16] = read-out: Tumor necrosis factor (Homo sapiens) (UniProt P01375); assay: BSK_LPS_TNFa: BioMAP Diversity Plus: LPS Assay for Tumour Necrosis Factor alpha (TNFa) Biomarker Activity (AID 2283085); details: primary human HUVEC with PBMC; actives raise or lower the signal
# How it was run: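 Primary human vascular co-culture of HUVEC and PBMC; TNFa ELISA 24 h after treatment, analysed as increase or decrease relative to DMSO control.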
# Chain of E-selectin (Homo sapiens) (P16581 whole entry, looked up): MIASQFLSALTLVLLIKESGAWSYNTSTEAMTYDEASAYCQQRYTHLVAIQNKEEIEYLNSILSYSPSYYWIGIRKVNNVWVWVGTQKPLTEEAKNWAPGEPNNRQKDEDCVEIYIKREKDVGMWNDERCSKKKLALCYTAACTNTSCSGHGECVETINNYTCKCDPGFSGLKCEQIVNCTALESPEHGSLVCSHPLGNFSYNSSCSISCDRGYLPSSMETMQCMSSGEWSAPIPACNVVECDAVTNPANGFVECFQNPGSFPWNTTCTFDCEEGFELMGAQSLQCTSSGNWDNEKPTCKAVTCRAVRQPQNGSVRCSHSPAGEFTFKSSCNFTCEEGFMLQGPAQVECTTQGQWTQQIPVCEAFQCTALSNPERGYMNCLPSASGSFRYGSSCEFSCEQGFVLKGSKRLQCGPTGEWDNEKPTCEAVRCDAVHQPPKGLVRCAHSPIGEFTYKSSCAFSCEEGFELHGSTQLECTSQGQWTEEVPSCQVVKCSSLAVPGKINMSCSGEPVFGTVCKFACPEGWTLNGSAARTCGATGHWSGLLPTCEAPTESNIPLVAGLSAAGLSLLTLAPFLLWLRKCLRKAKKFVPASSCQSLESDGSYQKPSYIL
# Chain of Tumor necrosis factor (Homo sapiens) (P01375 whole entry, looked up): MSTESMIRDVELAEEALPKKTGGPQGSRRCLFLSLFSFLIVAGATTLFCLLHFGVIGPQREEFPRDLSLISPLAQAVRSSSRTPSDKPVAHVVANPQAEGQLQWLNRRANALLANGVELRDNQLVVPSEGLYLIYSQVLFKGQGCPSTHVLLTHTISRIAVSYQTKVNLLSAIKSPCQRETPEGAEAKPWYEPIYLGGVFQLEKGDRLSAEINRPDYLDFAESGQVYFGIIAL
smiles,measurement,setting,value
CCN1CCC2(CC1)COc1cc3c(cc12)N(C(=O)c1ccc(-c2ccc(-c4nnc(C)o4)cc2C)cc1)CC3,AC50,[1],18.7 µM (active)
same,AC50,[2],27 µM (active)
same,AC50,[3],14.3 µM (active)
same,AC50,[4],29.9 µM (active)
same,AC50,"CD40, CD40 (gene 958) [5]",9.75 µM (active)
same,AC50,[6],29.3 µM (active)
same,AC50,[7],14.1 µM (active)
same,AC50,[8],9.03 µM (active)
same,AC50,[9],16.8 µM (active)
same,outcome,[10],inactive
same,AC50,[11],16.7 µM (active)
same,AC50,[12],18.7 µM (active)
same,AC50,[13],22.6 µM (active)
same,AC50,"CD38, CD38 (gene 952)",12.8 µM (active)
same,AC50,"CD40, CD40 (gene 958) [14]",18.7 µM (active)
same,AC50,"CD69, CD69 (gene 969)",12 µM (active)
same,AC50,[15],12.6 µM (active)
O=C1C2(Cl)C3(Cl)C4(Cl)C(Cl)(Cl)C5(Cl)C3(Cl)C1(Cl)C5(Cl)C24Cl (stereo not drawn),AC50,[1],6.14 µM (active)
same,AC50,[2],35.1 µM (active)
same,AC50,[3],8.52 µM (active)
same,AC50,[4],11.1 µM (active)
same,AC50,"CD40, CD40 (gene 958) [5]",7.66 µM (active)
same,AC50,[6],11.1 µM (active)
same,AC50,[7],14.5 µM (active)
same,AC50,[9],10.7 µM (active)
same,AC50,[10],9.92 µM (active)
same,AC50,[11],10.6 µM (active)
same,AC50,[12],12 µM (active)
same,AC50,[13],9.63 µM (active)
same,AC50,"CD38, CD38 (gene 952)",7.7 µM (active)
same,AC50,"CD40, CD40 (gene 958) [14]",8.7 µM (active)
same,AC50,"CD69, CD69 (gene 969)",8.18 µM (active)
same,AC50,[15],11.2 µM (active)
CCCCCCCCC(=O)NCc1ccc(O)c(OC)c1,outcome,[1],inactive
same,outcome,[2],inactive
same,outcome,[3],inactive
same,outcome,[4],inactive
same,outcome,"CD40, CD40 (gene 958) [5]",inactive
same,outcome,[6],inactive
same,outcome,[7],inactive
same,AC50,[8],0.1 µM (active)
same,outcome,[9],inactive
same,AC50,[10],12.8 µM (active)
same,outcome,[11],inactive
same,outcome,[12],inactive
same,outcome,[13],inactive
same,outcome,"CD38, CD38 (gene 952)",inactive
same,outcome,"CD40, CD40 (gene 958) [14]",inactive
same,outcome,"CD69, CD69 (gene 969)",inactive
same,outcome,[15],inactive
CCNc1nc(NC(C)(C)C)nc(SC)n1,outcome,[1],inactive
same,outcome,[2],inactive
same,outcome,[3],inactive
same,outcome,[4],inactive
same,outcome,"CD40, CD40 (gene 958) [5]",inactive
same,outcome,[6],inactive
same,outcome,[7],inactive
same,outcome,[8],inactive
same,outcome,[9],inactive
same,outcome,[10],inactive
same,outcome,[11],inactive
same,outcome,[12],inactive
same,outcome,[16],inactive
same,outcome,[13],inactive
same,outcome,"CD38, CD38 (gene 952)",inactive
same,outcome,"CD40, CD40 (gene 958) [14]",inactive
same,AC50,"CD69, CD69 (gene 969)",14.6 µM (active)
same,outcome,[15],inactive
